Results from the supplement of paper PMC11732987, “Enantioselective OTUD7B fragment discovery through chemoproteomics screening and high-throughput optimisation” (Communications Chemistry, 2025).
Values without a mark were called inactive.

Assays:
Test in all cases: log2 ratio of Biotin-Ahx-Ub-VS probe labelling (fragment/DMSO); higher = less target engagement (more negative = stronger competition), active = hit call of the paper (q ≤ 0.05, log2 ratio ≤ -1)
Conditions in all cases: compound concentration: 200 uM; treatment time: 3 h
USP19 = biological target: T1, USP19 (UniProt O94966)
T1 sequence (whole entry): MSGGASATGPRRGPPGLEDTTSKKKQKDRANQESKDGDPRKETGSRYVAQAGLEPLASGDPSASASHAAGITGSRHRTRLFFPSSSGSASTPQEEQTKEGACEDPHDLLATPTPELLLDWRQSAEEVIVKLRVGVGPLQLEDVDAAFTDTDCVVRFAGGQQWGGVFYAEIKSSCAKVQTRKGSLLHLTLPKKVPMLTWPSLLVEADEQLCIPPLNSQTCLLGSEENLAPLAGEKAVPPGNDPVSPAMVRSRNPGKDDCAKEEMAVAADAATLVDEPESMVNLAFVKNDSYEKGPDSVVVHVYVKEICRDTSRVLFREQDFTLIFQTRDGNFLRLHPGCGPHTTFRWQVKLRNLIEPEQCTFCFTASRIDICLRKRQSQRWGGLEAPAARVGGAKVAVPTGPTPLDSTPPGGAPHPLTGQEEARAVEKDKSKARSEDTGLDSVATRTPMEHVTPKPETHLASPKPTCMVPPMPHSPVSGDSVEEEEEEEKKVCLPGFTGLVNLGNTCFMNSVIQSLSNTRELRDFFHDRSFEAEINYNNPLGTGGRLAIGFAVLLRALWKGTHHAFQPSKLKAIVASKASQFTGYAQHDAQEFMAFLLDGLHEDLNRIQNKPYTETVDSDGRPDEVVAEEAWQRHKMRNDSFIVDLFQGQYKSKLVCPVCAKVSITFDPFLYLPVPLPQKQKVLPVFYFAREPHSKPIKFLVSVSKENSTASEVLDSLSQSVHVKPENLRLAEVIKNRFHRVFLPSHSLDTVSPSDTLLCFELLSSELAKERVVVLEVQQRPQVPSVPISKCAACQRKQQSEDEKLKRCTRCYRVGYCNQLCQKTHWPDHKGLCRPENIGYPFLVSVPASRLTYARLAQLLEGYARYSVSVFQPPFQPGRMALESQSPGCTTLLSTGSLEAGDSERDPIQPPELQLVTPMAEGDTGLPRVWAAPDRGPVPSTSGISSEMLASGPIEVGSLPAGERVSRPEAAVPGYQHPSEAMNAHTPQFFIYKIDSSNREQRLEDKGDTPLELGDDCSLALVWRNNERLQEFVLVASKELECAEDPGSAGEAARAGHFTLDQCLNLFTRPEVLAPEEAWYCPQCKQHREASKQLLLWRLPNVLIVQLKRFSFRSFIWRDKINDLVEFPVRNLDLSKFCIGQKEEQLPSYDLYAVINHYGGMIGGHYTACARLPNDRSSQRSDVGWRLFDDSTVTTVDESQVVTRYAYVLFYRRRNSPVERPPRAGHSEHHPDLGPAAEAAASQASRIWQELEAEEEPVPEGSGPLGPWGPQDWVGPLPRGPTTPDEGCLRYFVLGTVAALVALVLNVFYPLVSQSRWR
Method in brief: (§1)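 HEK293T lysate (495 µg per sample, in Tris/CHAPS/IGEPAL buffer with protease inhibitors) was exposed in triplicate for 3 h to fragment at 200 µM or to vehicle, then to Biotin-Ahx-Ub-VS at 0.5 µM final for 1 h. Labelled DUBs were enriched on NeutrAvidin, digested with LysC and trypsin, and analysed by diaPASEF LC-MS/MS. Spectronaut label-free quantities were normalised to the global median, and values are average log2 ratios of fragment over vehicle from an unpaired t-test. Only proteins with ≥2 unique peptides were used.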

USP22 = biological target: T2, USP22 (UniProt Q9UPT9)
T2 sequence (whole entry): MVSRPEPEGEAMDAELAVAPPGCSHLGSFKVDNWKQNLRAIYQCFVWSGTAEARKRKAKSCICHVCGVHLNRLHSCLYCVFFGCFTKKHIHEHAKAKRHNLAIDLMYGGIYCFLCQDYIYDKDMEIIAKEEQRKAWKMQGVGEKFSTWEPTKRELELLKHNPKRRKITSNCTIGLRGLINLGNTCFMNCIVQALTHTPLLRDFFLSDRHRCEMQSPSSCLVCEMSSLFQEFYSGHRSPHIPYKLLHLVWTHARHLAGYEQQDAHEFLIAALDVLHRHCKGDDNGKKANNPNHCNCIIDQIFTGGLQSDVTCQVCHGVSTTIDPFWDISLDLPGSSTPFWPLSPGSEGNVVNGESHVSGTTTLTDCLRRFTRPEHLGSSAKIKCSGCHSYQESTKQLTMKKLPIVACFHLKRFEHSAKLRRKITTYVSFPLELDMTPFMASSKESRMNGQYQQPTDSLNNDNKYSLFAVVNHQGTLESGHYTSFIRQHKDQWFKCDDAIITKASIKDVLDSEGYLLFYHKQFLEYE
Method in brief: as §1

USP24 = USP24 (UniProt Q9UPU5)
Chain of USP24 (Q9UPU5 whole entry): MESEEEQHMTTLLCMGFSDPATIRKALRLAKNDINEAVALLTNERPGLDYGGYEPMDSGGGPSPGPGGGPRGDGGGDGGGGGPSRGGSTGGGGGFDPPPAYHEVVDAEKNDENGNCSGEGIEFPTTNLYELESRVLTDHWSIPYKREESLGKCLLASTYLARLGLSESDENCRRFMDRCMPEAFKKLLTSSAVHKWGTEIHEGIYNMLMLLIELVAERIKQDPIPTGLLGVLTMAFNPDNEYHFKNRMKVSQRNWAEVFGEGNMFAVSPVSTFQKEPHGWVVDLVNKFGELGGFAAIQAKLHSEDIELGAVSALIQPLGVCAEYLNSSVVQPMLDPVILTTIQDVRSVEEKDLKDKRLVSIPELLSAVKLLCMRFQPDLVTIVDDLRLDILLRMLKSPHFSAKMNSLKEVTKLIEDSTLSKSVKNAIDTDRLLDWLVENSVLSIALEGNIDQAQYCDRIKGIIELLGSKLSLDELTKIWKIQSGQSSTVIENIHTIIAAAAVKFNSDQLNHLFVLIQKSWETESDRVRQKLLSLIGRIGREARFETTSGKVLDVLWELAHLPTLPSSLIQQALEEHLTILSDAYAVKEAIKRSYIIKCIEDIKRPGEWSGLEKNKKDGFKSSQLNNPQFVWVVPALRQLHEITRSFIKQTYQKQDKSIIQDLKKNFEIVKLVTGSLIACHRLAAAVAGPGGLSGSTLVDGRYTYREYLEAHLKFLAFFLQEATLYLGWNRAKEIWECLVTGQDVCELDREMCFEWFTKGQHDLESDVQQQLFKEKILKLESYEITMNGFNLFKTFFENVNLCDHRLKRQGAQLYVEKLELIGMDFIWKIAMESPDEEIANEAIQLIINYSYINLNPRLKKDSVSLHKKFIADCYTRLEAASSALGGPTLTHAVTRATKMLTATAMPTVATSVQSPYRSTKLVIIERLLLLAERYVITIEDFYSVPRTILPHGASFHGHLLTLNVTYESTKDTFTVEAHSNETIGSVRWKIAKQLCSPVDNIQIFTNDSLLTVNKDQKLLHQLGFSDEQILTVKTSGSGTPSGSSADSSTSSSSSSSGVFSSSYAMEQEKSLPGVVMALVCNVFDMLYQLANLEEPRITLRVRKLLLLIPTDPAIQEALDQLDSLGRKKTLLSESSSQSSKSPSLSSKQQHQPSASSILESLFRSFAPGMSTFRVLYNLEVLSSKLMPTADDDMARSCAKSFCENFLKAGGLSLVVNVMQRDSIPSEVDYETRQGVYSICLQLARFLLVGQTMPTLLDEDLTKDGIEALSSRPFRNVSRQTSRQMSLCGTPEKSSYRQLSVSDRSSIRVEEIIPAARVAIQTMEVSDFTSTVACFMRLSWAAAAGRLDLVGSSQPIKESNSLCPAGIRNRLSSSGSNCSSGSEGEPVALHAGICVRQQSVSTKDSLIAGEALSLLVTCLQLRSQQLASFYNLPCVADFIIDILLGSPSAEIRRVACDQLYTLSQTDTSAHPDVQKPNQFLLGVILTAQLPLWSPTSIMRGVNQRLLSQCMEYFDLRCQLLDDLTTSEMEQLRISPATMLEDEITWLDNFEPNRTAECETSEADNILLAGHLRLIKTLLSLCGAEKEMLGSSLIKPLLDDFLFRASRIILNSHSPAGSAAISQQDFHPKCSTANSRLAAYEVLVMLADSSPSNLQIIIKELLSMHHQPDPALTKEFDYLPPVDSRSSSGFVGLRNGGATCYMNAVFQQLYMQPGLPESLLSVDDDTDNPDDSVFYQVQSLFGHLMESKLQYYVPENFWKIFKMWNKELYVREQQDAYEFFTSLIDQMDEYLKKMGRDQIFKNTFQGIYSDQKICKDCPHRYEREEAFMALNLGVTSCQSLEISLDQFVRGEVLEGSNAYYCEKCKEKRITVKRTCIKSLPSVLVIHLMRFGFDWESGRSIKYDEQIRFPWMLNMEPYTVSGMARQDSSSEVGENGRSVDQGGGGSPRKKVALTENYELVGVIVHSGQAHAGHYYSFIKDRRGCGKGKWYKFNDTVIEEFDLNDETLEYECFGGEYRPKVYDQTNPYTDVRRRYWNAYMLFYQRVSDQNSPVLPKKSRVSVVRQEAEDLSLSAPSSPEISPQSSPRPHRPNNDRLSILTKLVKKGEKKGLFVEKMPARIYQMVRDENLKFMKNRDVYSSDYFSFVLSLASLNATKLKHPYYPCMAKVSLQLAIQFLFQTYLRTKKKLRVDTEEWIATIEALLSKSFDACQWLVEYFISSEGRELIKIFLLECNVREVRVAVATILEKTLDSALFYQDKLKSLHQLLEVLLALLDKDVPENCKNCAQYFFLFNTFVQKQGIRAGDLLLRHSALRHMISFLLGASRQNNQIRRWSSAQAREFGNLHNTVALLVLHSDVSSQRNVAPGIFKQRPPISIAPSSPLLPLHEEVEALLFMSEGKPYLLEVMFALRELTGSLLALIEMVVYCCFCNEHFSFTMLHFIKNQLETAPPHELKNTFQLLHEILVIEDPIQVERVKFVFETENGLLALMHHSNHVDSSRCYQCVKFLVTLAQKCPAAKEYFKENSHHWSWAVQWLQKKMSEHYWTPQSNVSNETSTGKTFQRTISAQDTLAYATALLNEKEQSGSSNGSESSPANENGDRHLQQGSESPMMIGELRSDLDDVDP
Method in brief: as §1

USP25 = biological target: T3, USP25 (UniProt Q9UHP3)
T3 sequence (whole entry): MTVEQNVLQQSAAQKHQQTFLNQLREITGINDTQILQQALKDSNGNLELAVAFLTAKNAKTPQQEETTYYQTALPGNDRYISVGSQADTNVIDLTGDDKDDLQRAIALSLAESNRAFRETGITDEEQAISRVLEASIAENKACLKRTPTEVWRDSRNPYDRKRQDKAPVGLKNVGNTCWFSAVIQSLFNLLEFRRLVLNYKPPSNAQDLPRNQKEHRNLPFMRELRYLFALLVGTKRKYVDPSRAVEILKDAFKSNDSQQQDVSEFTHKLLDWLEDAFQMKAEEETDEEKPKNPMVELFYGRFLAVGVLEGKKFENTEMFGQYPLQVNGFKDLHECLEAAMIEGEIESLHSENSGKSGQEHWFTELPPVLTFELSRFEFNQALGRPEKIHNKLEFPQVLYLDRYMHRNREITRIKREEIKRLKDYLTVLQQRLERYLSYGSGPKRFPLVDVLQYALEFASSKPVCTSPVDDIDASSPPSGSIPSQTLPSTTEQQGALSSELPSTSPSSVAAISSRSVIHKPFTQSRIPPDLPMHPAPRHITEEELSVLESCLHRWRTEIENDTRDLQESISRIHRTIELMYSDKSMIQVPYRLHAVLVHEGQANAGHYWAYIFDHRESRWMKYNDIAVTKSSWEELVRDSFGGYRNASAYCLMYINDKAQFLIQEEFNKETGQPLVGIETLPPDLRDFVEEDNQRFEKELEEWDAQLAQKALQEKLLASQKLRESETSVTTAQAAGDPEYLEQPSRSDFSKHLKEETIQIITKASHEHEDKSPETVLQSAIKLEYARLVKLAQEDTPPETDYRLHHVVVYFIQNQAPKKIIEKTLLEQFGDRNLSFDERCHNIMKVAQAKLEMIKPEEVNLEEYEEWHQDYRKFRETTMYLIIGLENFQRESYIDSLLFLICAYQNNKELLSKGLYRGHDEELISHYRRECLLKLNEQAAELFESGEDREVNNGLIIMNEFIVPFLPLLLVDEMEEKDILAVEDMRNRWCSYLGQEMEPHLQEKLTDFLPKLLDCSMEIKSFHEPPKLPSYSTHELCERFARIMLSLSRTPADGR
Method in brief: as §1

USP28 = biological target: T4, USP28 (UniProt Q96RU2)
T4 sequence (whole entry): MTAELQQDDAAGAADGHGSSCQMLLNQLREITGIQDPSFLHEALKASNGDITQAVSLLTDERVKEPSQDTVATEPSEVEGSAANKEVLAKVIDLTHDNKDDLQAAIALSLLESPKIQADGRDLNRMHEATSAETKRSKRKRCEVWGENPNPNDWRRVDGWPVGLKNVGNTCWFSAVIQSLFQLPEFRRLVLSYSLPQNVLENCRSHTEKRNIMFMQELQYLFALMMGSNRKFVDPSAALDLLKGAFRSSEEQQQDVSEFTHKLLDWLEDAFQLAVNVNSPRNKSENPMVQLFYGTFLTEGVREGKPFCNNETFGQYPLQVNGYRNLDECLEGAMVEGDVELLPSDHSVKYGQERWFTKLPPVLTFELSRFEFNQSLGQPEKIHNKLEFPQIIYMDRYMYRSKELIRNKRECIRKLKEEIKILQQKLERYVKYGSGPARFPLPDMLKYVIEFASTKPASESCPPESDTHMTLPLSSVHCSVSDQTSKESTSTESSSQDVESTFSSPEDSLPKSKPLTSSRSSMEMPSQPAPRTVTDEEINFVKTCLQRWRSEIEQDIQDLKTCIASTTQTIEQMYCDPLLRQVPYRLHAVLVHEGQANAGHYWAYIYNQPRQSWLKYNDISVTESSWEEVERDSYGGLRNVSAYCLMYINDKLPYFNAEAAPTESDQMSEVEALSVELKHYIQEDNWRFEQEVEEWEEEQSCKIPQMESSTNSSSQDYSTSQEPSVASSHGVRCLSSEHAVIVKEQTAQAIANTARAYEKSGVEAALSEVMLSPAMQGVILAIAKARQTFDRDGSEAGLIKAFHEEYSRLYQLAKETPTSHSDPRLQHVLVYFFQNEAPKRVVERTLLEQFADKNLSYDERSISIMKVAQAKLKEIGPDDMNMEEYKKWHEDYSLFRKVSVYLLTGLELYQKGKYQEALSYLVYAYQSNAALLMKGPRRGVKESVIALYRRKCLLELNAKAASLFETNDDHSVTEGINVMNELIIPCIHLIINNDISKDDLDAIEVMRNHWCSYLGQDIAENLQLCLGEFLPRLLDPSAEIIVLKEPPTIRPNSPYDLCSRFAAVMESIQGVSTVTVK
Method in brief: as §1

O=C(CCl)Nc1nc(-c2cccs2)cs1
log2 ratio of Biotin-Ahx-Ub-VS probe labelling (USP19): -0.517 | log2 ratio of Biotin-Ahx-Ub-VS probe labelling (USP22): -0.167 | log2 ratio of Biotin-Ahx-Ub-VS probe labelling (USP24): -1.48 (active) | log2 ratio of Biotin-Ahx-Ub-VS probe labelling (USP25): -0.387 | log2 ratio of Biotin-Ahx-Ub-VS probe labelling (USP28): -0.678
